# Measured values published in PubChem BioAssay.
# Calls of active or inactive are those of the source. Unless noted, the rule behind the calls is not given here.
# Columns and labels:
# [1] = resazurin metabolic signal in HepG2 cells – cell-based, resazurin fluorescence, 24 h, PK04 Diversity Set, profiling panel (AID 1172); conditions: HepG2 viability, higher = more signal
# [2] = budding yeast growth changes without added modifier – OD600, strain BY4716, 24 h, basal condition, primary screen (AID 1173); conditions: S. cerevisiae BY4716 growth, OD600, 24 h; higher = more signal, called active from +8 up or from −8 down
# [3] = viability profiling in MM1S myeloma cells – cell-based, resazurin fluorescence, basal, 24 h, PK04 Diversity Set, profiling panel (AID 1174); conditions: higher = more signal, called active from +8 up or from −8 down;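 note: MM1S multiple myeloma cell line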
# [4] = target: Dihydroorotate dehydrogenase (quinone), mitochondrial (Plasmodium falciparum (isolate 3D7)) (UniProt Q08210); experiment: inhibition of P. falciparum DHODH – biochemical, C-terminal His tag, absorbance 600 nm, primary screen (AID 1175); conditions: PfDHODH enzyme, DCIP absorbance 600 nm; higher = more signal, called active from +8 up or from −8 down;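 note: recombinant parasite enzyme with a five histidine tag at its C terminus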
# Sequence of Dihydroorotate dehydrogenase (quinone), mitochondrial (Plasmodium falciparum (isolate 3D7)) (Q08210 whole entry, looked up): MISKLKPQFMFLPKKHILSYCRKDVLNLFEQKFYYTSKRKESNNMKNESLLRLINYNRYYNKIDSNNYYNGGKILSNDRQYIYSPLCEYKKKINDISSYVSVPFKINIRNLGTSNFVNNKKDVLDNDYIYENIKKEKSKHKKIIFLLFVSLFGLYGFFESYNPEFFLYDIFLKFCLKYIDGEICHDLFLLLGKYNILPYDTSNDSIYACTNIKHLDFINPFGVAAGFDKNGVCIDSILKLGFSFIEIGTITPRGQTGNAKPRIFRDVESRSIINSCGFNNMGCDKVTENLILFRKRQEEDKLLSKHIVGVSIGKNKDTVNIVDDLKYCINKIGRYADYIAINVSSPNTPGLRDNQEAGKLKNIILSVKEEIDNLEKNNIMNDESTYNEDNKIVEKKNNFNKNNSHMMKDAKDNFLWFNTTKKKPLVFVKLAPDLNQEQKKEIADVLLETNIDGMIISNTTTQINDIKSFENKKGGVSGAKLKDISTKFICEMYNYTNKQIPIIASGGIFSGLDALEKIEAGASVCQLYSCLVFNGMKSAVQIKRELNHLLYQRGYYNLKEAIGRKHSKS
# [5] = inhibition of PAO1 biofilm formation – strain PAO1, LB-PBS medium, absorbance 600 nm, primary screen (AID 1176); conditions: P. aeruginosa PAO1 growth/biofilm, A600, 12 h; higher = more signal
# [6] = growth modulation of vineyard yeast isolate – strain RM11-1a, OD600, basal, 24 h, primary screen (AID 1177);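 note: cultures grown under basal conditions with no added stressor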; conditions: S. cerevisiae RM11-1a growth, OD600, 24 h; higher = more signal, called active from +8 up or from −8 down
# [7] = growth of efflux-deficient E. coli DRC39 – strain DRC39, OD650, 24 h, E. coli filamentation inducers, primary screen (AID 1178);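 note: growth measured as culture turbidity by optical density at 650 nm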; conditions: E. coli DRC39 acrAB, higher = more signal, called active from +8 up or from −8 down
# [8] = growth of efflux-deficient E. coli DRC39 – strain DRC39, OD650, 48 h, E. coli filamentation inducers, primary screen (AID 1179);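 note: screen aims at cell division blockers that make cells filament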; conditions: E. coli DRC39 delta-acrAB growth, higher = more signal, called active from +8 up or from −8 down
# [9] = viability profiling in RPMI8226 myeloma cells – cell-based, resazurin fluorescence, basal, 24 h, PK04 Diversity Set, profiling panel (AID 1180); conditions: higher = more signal;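 note: RPMI8826 multiple myeloma cell line at 5000 cells per well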
# [10] = target: E3 ubiquitin-protein ligase XIAP (Homo sapiens) (UniProt P98170); experiment: small molecules binding XIAP protein – biophysical, small-molecule microarray, fluorescence 635 nm, primary screen (AID 1181); conditions: higher = more signal;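 note: score merges 667 nm emission and signal to noise over triplicate slides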
# Sequence of E3 ubiquitin-protein ligase XIAP (Homo sapiens) (P98170 whole entry, looked up, the tested form may be a part): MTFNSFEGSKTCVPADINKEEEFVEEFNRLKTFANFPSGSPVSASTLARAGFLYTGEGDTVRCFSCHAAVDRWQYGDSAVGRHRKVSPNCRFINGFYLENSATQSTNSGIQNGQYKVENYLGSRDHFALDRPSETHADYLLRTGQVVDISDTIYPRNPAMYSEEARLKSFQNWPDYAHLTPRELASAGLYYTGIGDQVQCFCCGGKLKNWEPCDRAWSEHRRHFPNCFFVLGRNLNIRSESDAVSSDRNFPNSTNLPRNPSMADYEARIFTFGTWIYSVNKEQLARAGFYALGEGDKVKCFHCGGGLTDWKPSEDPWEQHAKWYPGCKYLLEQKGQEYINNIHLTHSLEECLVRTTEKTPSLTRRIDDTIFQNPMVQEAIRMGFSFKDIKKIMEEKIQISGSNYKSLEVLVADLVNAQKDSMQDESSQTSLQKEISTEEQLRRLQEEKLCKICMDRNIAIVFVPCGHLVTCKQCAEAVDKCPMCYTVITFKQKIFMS
# [11] = tested on: XIP peptide (Xip251-270) binding; experiment: XIP fragment 251-270 binding compounds – biochemical, small-molecule microarray, fluorescence 635/667 nm, 0.1 µg/mL protein, primary screen (AID 1182); conditions: fluorescent protein binding, 635 nm, higher = more signal, called active from +8 up or from −8 down
# XIP peptide (Xip251-270) = experiment: compounds binding XIP fragment 251-270 – biochemical, small-molecule microarray, fluorescence 635/667 nm, 0.5 µg/mL protein, primary screen (AID 1183); conditions: fluorescence 635 nm, higher = more signal
# [12] = blood-stage malaria parasite viability loss – strain 3D7, DAPI fluorescence, 100 nL, primary screen (AID 1184);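 note: parasites grown inside human red blood cells in medium with human serum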; conditions: P. falciparum 3D7 growth, 3 d, higher = more signal
# [13] = target: Homeobox protein Hox-A13 (Mus musculus) (UniProt Q62424); experiment: disruptors of Hoxa13 oligonucleotide interaction – biochemical, fluorescence polarization, labeled oligonucleotide, primary screen (AID 1185); conditions: Hoxa13:DNA binding, 15 min, higher = more signal, called active from +8 up or from −8 down
# Sequence of Homeobox protein Hox-A13 (Mus musculus) (Q62424 whole entry, looked up): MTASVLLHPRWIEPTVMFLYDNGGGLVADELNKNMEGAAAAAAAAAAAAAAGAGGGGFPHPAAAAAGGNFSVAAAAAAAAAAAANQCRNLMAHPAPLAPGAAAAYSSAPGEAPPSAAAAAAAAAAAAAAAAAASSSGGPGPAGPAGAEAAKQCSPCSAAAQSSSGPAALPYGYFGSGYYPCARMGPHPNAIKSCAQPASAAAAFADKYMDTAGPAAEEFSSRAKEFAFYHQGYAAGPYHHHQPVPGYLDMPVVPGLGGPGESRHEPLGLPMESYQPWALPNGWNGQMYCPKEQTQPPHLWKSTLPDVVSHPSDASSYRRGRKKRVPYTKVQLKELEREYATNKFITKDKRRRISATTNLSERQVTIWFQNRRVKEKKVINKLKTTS
# [14] = blockers of DNA damage checkpoint Chk1 activation – imaging, HeLa, hydroxyurea, phospho-Chk1 antibody, percent positive cells, primary screen (AID 1186); conditions: hydroxyurea-induced phospho-Chk1 immunofluorescence imaging, higher = more signal
# [15] = blockers of DNA damage checkpoint Chk1 activation – imaging, HeLa, hydroxyurea, phospho-Chk1 nuclear intensity, primary screen (AID 1187); conditions: hydroxyurea-induced phospho-Chk1 immunofluorescence imaging, higher = more signal
SMILES,z-score [1],z-score [2],z-score [3],composite z-score [4],z-score [5],z-score [6],z-score [7],z-score [8],z-score [9],composite z-score [10],composite z-score [11],composite z-score (XIP peptide (Xip251-270)),z-score [12],z-score [13],z-score [14],z-score [15]
C=C[C@H](C)[C@@H](OC(=O)Nc1ccc(SC)cc1)c1ccc(O)c2ccccc12,-0.752,-18.2 (active),-3.78 (inactive),-1.84 (inactive),0.908 (inactive),-5.28 (inactive),-0.33 (inactive),-0.638 (inactive),-3,-0.258,0.68 (inactive),0.248,-0.127,-4.35 (inactive),1.16 (inactive),0.893 (inactive)
CCCCN1CC=CC23O[C@@H]4/C=C\CCCOC(=O)C4[C@H]2C(=O)N(CCCCCO)[C@@H]3C1=O (stereo not given in full),0.641,-0.287 (inactive),0.451 (inactive),-0.757 (inactive),1.02 (inactive),-1.06 (inactive),0.0497 (inactive),-0.15 (inactive),0.313,0.161,-0.359 (inactive),0.41,1.34,-4.13 (inactive),1.19 (inactive),0.831 (inactive)
CCCC[C@H]1C[C@@H]1[C@@H]1N(P(=O)(c2ccccc2)c2ccccc2)C[C@@](O)(c2ccccc2)CC12CC2,2.63,-0.763 (inactive),1.07 (inactive),-0.244 (inactive),0.122 (inactive),0.781 (inactive),-0.446 (inactive),-0.412 (inactive),-1.79,0.0447,-0.0646 (inactive),-0.0749,-1.22,-2.37 (inactive),0.0682 (inactive),0.228 (inactive)
CC(C)(C)OC(=O)CC[C@]1(C(=O)NCCN2CCOCC2)COC(c2ccc(OCCCO)cc2)=N1,0.0093,0.321 (inactive),0.382 (inactive),0.731 (inactive),-0.525 (inactive),0.345 (inactive),0.119 (inactive),1.18 (inactive),0.513,-0.0118,1.16 (inactive),0.759,0.51,-3.66 (inactive),-0.131 (inactive),0.0826 (inactive)
Cc1ccc([C@H]2C(C(=O)O)=CCN2S(=O)(=O)c2ccc(C)cc2)cc1,-0.585,0.292 (inactive),-0.81 (inactive),-0.381 (inactive),-0.088 (inactive),-0.114 (inactive),-0.429 (inactive),-0.392 (inactive),-0.325,0.296,-0.609 (inactive),0.66,0.546,-2.98 (inactive),0.586 (inactive),-0.222 (inactive)
O=C1NC(=O)C2C1C=CC(C(O)c1ccc(I)cc1)N2Nc1ccc(Cl)cc1Cl (stereo not given),-1.99,-15.1 (active),-0.177 (inactive),-1.4 (inactive),2.06 (inactive),-4.5 (inactive),0.163 (inactive),-0.186 (inactive),-0.137,-0.108,0.9 (inactive),0.284,0.692,-3.94 (inactive),0.0215 (inactive),0.33 (inactive)
C=CCC(OC(C)=O)[C@@H]1[C@@H](N(Cc2ccc(-c3ccccc3)cc2)C(=O)Cc2ccc(F)cc2)c2cc(OCCCO)ccc2N1C(=O)c1ccc2ccccc2c1 (stereo not given in full),-0.228,-0.458 (inactive),0.376 (inactive),0.683 (inactive),0.0885 (inactive),-0.198 (inactive),-0.794 (inactive),-0.397 (inactive),-0.112,-0.146,-0.568 (inactive),-0.245,-2.17,-1.35 (inactive),0.295 (inactive),-0.009 (inactive)
CCCCCCc1nc(-c2ccc(-c3ccc(Cl)c(Cl)c3)o2)c(C)c2c1[Si](C(C)C)(C(C)C)OC2,-0.865,-4.18 (inactive),-2.84 (inactive),-2.2 (inactive),0.668 (inactive),-0.721 (inactive),-0.0618 (inactive),-0.616 (inactive),-1.42,-0.113,-0.376 (inactive),0.148,-2.4,-2.13 (inactive),0.394 (inactive),0.251 (inactive)
COCCCNC(=O)[C@]1(Cc2ccccc2)N=C(c2ccc(OCCCO)cc2)O[C@@H]1c1ccccc1CN=[N+]=[N-],-0.316,-1.29 (inactive),-0.491 (inactive),-0.925 (inactive),1.8 (inactive),0.0435 (inactive),0.228 (inactive),1.55 (inactive),-1.08,0.0136,1.88 (inactive),0.711,-2.33,-3.2 (inactive),-0.6 (inactive),-0.537 (inactive)
COC(=O)[C@@]1(CCC(=O)OC(C)(C)C)N=C(c2ccc(OCCCO)cc2)O[C@H]1c1ccccc1,-0.291,-0.814 (inactive),-1.34 (inactive),1.27 (inactive),0.618 (inactive),1.47 (inactive),-3.29 (inactive),-0.735 (inactive),-0.808,-0.0095,0.485 (inactive),0.732,-2.43,-4.58 (inactive),-0.17 (inactive),0.284 (inactive)
